Reference: PubChem BioAssay (NCI)
“And” between values parts separate entries of the source, which are not always exact repeats. Equal values may be shown once. The panel holds about 79,000 compounds, 15% with a hit somewhere; the sample as a whole holds those more often. A number with no mark means an inactive call. The source made the active and inactive calls. No stated cut-off is given here; in the data, active means growth inhibition above about 70%; inactive means the rest.

experiment: NCI Yeast Anticancer Drug Screen. Data for the sgs1 mgt1 strain (AID 161);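 further: 0% = growth of cultures given vehicle only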; conditions: S. cerevisiae sgs1 mgt1 strain, at 50.0 µM (retest, dose inferred, filed as 5.0), active compounds read high
How it was run: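 Read-out: growth inhibition vs vehicle controls. Cells: mutant yeast strain deficient in DNA damage repair.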

| SMILES | growth inhibition |
| --- | --- |
| CC(=O)OC1=CC2=CCC3C(CCC4(C)C(C(C)=O)CCC34)C2(C)CC1 (stereo not drawn) | 8% |
| CCCC/C=C1/CCC(CN(C)C)C1=O (stereo not drawn) | 56% |
| COc1ccc(C2CC(c3c(O)ccc4ccccc34)=NN2)cc1OC (stereo not drawn) | 97% (active) |
| O=c1[nH]c2c([N+](=O)[O-])cc(Cl)cc2nc1/C=C(\O)c1ccco1 | 54% |
| NC1c2ccccc2-c2ccc([N+](=O)[O-])cc21 (stereo not drawn) | 35% |
| O=C(/C=C(/Nc1ccccc1)C(=O)c1ccccc1)c1ccccc1 | 90% (active) |
| Nc1ccc2[nH]c3ccccc3c2c1 | 0% |
| Clc1ccc([I+]c2cccs2)cc1 | 98% (active) |
| CCCCCCC(C)S(=O)(=O)c1ccc(C)cc1 (stereo not drawn) | 75% (active) |
| COC(=O)/C(=C/C=C(c1ccccc1)c1ccccc1)N(C(C)=O)C(C)=O | 67% |
| Oc1ccc(Cc2cccc(Br)c2)c(O)c1 | 99% (active) |
| O=C(NNc1nc(-c2ccccc2)cs1)C(F)(F)F | 99% (active) |
| Nc1nc(-c2ccc(Cl)cc2)cs1 | 91% (active) |
| Cc1cc(C)nc(CCSS(=O)(=O)O)c1 | 6% |
| Oc1ccc(N=Nc2ccccc2)c(O)c1.Oc1ccc(N=Nc2ccccc2)c(O)c1.[Cu] | 97% (active) |
| COC(=O)/C=N/O | -4% |
| C=CCCCCO/N=C/c1c2c(O)c3c(O)c(C)c4c(c3c1O)C(=O)C(C)(O/C=C/C(OC)C(C)C(OC(C)=O)C(C)C(O)C(C)C(O)C(C)/C=C/C=C(\C)C(=O)N2)O4 (stereo not drawn) | 87% (active) |
| O=C(N/C(=C\c1ccc2c(c1)OCO2)c1nc2ccccc2s1)c1ccccc1 | 98% (active) |
| C=C1C[C@H](O)[C@H]2C(C[Se]c3ccccc3)C(=O)O[C@@H]2[C@H]2[C@H](C)C(O)C[C@@H]12 (stereo partly drawn) | 61% |
| CC1=C(C(=O)Nc2ccccc2C)C(c2ccccc2F)C(C(=O)Nc2ccccc2C)=C(C)N1 | 6% |
| COC(=O)CCC(NC(=S)N/N=C(\C)c1cnc2ccccc2n1)C(=O)OC (stereo not drawn) | -5% |
| CCOc1c(N=Nc2ccc(Cl)cc2)c(-c2ccccc2)nn1C(N)=S | 92% (active) |
| CC(=O)N(C1=CC(=O)c2ccccc2C1=O)c1ccc(Cl)cc1 | 97% (active) |
| O=C(C1=Cc2ccccc2OC1)N1CCN(c2cccc(Cl)c2)CC1 | 97% (active) |
| CCCCCCCCCCCC1=NCC(C)N1 (stereo not drawn) | 1% |
| c1ccc2c(B(c3cccc4ccccc34)c3cccc4ccccc34)cccc2c1 | 99% (active) |
| CC(CCOP(=O)(O)OCCC(C)CC(C)(C)C)CC(C)(C)C (stereo not drawn) | 52% |
| CC(C)(C)C(=O)CC(=O)C(F)(F)C(F)(F)C(F)(F)F.[Ag] | 99% (active) |

same assay, conditions: S. cerevisiae sgs1 mgt1 strain, at 50.0 µM, active compounds read high

| SMILES | growth inhibition |
| --- | --- |
| CC(=O)OC1=CC2=CCC3C(CCC4(C)C(C(C)=O)CCC34)C2(C)CC1 (stereo not drawn) | 7.35% |
| CC(=O)OCC(OC(C)=O)C(OC(C)=O)C(OC(C)=O)C(COC(C)=O)OC(C)=O (stereo not drawn) | 3.45% and 10.6% and -10.8% |
| CCCC/C=C1/CCC(CN(C)C)C1=O (stereo not drawn) | 81% (active) |
| COc1ccc(C2CC(c3c(O)ccc4ccccc34)=NN2)cc1OC (stereo not drawn) | 90.4% (active) |
| O=c1[nH]c2c([N+](=O)[O-])cc(Cl)cc2nc1/C=C(\O)c1ccco1 | 84.2% (active) |
| NC1c2ccccc2-c2ccc([N+](=O)[O-])cc21 (stereo not drawn) | 26.6% |
| O=C(/C=C(/Nc1ccccc1)C(=O)c1ccccc1)c1ccccc1 | 68.8% |
| Nc1ccc2[nH]c3ccccc3c2c1 | 40.2% |
| Clc1ccc([I+]c2cccs2)cc1 | 8.95% |
| CCCCCCC(C)S(=O)(=O)c1ccc(C)cc1 (stereo not drawn) | 59.7% |
| COC(=O)/C(=C/C=C(c1ccccc1)c1ccccc1)N(C(C)=O)C(C)=O | 99.6% (active) |
| Oc1ccc(Cc2cccc(Br)c2)c(O)c1 | 99.3% (active) |
| O=C(NNc1nc(-c2ccccc2)cs1)C(F)(F)F | 87.5% (active) |
| Nc1nc(-c2ccc(Cl)cc2)cs1 | 98.2% (active) |
| Cc1cc(C)nc(CCSS(=O)(=O)O)c1 | 3.35% |
| Oc1ccc(N=Nc2ccccc2)c(O)c1.Oc1ccc(N=Nc2ccccc2)c(O)c1.[Cu] | 98.9% (active) |
| COC(=O)/C=N/O | 8.85% |
| C=CCCCCO/N=C/c1c2c(O)c3c(O)c(C)c4c(c3c1O)C(=O)C(C)(O/C=C/C(OC)C(C)C(OC(C)=O)C(C)C(O)C(C)C(O)C(C)/C=C/C=C(\C)C(=O)N2)O4 (stereo not drawn) | 66.8% |
| O=C(N/C(=C\c1ccc2c(c1)OCO2)c1nc2ccccc2s1)c1ccccc1 | 98.1% (active) |
| C=C1C[C@H](O)[C@H]2C(C[Se]c3ccccc3)C(=O)O[C@@H]2[C@H]2[C@H](C)C(O)C[C@@H]12 (stereo partly drawn) | 17.2% |
| CC1=C(C(=O)Nc2ccccc2C)C(c2ccccc2F)C(C(=O)Nc2ccccc2C)=C(C)N1 | 6.6% |
| COC(=O)CCC(NC(=S)N/N=C(\C)c1cnc2ccccc2n1)C(=O)OC (stereo not drawn) | 67.1% |
| OCC(O)C(O)C(O)C(O)C(SCc1ccccc1)SCc1ccccc1 (stereo not drawn) | 6.25% and -7.1% and 8.7% |
| CCOc1c(N=Nc2ccc(Cl)cc2)c(-c2ccccc2)nn1C(N)=S | 93.9% (active) |
| CC(=O)N(C1=CC(=O)c2ccccc2C1=O)c1ccc(Cl)cc1 | 95.2% (active) |
| O=C(C1=Cc2ccccc2OC1)N1CCN(c2cccc(Cl)c2)CC1 | 72.2% (active) |
| CCCCCCCCCCCC1=NCC(C)N1 (stereo not drawn) | 28.6% |
| c1ccc2c(B(c3cccc4ccccc34)c3cccc4ccccc34)cccc2c1 | 98.7% (active) |
| CC(CCOP(=O)(O)OCCC(C)CC(C)(C)C)CC(C)(C)C (stereo not drawn) | 35.4% |
| CC(C)(C)C(=O)CC(=O)C(F)(F)C(F)(F)C(F)(F)F.[Ag] | 90% (active) |
